We go through 26 molecules from PubChem BioAssay (Tox21).

Experiment [1] can be described thus: qHTS assay for small molecule agonists of the p53 signaling pathway (AID 651631; calls by dose curve; note: nearly all actives have a fitted effect of over 15% in size). An outline of the steps:
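HCT-116 cells carrying a beta-lactamase reporter under p53 response elements were dosed with compound for 16 h at 37 °C. LiveBLAzer B/G FRET substrate was then added for 2 h at room temperature, and fluorescence intensity was read to detect pathway agonism.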
In general terms: In qHTS, concentration-response curves come from the screen itself.

The nature of experiment [2]: qHTS assay for small molecules that induce genotoxicity in human embryonic kidney cells expressing luciferase-tagged ATAD5 (AID 651632). Note: nearly all actives have a fitted effect of over 15% in size. An outline of the steps: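 A rise in luciferase signal from ATAD5-tagged HEK293T cells marks genetic stress. Cells were exposed to compounds for 16 hr at 37C, 5% CO2, then luciferase was quantified after a 30 min room-temperature incubation with Amplite.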

A short description of experiment [3]: qHTS assay for small molecule agonists of the p53 signaling pathway - cell viability (AID 651633; calls by dose curve;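 note: p53RE-bla HCT reporter cells with a stable beta-lactamase p53 reporter; series mostly up to about 83 µM; nearly all actives have a fitted effect of over 30% in size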). An outline of the steps:
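p53RE-bla cells, seeded at 4,000 per well and rested 5 h at 37 C/5% CO2, received compounds in DMSO for 16 h at 37 C. CellTiter-Glo was then added, and luminescence was read after 30 min at room temperature to gauge cytotoxicity.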

A short description of experiment [4]: qHTS assay for small molecules that induce genotoxicity in human embryonic kidney cells expressing luciferase-tagged ATAD5 - cell viability (AID 651634; calls by dose curve; note: nearly all actives have a fitted effect of over 25% in size). An outline of the steps: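 Cytotoxicity counter-readout: after 15.5 hr compound treatment at 37C, live-cell protease activity in ATAD5-luciferase HEK293T cells measured by CellTiter-Fluor fluorescence, 30 min development at 37C.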

A short description of experiment [5]: qHTS assay for small molecule disruptors of the mitochondrial membrane potential - cell viability (AID 720634; calls by dose curve;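 note: human HepG2 liver cancer cells; series mostly up to about 83 µM; nearly all actives have a fitted effect of over 20% in size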). An outline of the steps:
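Cytotoxicity was quantified from ATP content by CellTiter-Glo luminescence in the same wells as the MMP dye read-out. HepG2 (2,000 cells/well) were plated overnight and exposed to compounds for 1 hr at 37 C.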

The nature of experiment [6]: qHTS assay for small molecule disruptors of the mitochondrial membrane potential (AID 720635). Note: potency is the fitted concentration of half-maximal effect. An outline of the steps: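 HepG2 cells (2,000/well) attached overnight at 37C, then took compound for 1 hr at 37C, 5% CO2. Mito-MPS dye was added for 30 min; fluorescence was read at 490/535 nm (monomers) and 540/590 nm (aggregates).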
Experiment [7] can be described thus: qHTS assay to test for compound auto fluorescence at 535 nm (green) in HepG2 cells (AID 720675).
The nature of experiment [8]: qHTS assay to test for compound auto fluorescence at 460 nm (blue) in HEK293 cells (AID 720678). An outline of the steps: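 Cells were seeded and left to adhere for 4-5 hr at 37C. Compounds were then pin-transferred. After an overnight incubation at 37C under 5% CO2, intrinsic fluorescence at 405/460 nm was measured and referenced to triamterene.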
Experiment [9] is described as follows: qHTS assay to test for compound auto fluorescence at 590 nm (red) in HEK293 cells (AID 720679). An outline of the steps: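 Each well held 2,000 HEK293 cells in medium containing 10% dialyzed FBS. Following 4-5 hr attachment at 37C, 23 nL test compound or DMSO was added; plates sat overnight, and red fluorescence (540/590nm) was recorded.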
Experiment [10] in a line: qHTS assay to test for compound auto fluorescence at 590 nm (red) in HepG2 cells (AID 720674). An outline of the steps:
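Compound auto-fluorescence is scored relative to Rose Bengal sodium, measured at 540/590 nm in live HepG2 cultures after 1 hr compound contact (37 C, 5% CO2).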

Inconclusive results are not listed. Calls of active or inactive are those of the source. Unless noted, calls come from the whole dose curve; as a rule, active = well fitted curve in the direction sought with a large enough effect in the repeat runs; inconclusive = weak or mixed curves; inactive = no such curve, though single readings can be large; an effect the other way counts as inactive or inconclusive.

Regarding `NCCN1CCNCC1`, the molecule was classed as inactive in experiment [1], in [2], in experiment [3], in experiment [7], in experiment [8] and in experiment [9]. In addition, the Potency entry in experiment [4], in experiment [5] and in [6] was “inactive” throughout.
Regarding `O=C(O)CCCCCCCCC(=O)O`, the molecule was classed as inactive in experiment [1], in experiment [2], in experiment [3], in [7], in experiment [8] and in [9]. Further, the Potency result in experiment [4], in [5] and in [6] was “inactive” each time.
Consider `CNC(=S)N(C)C`, for which the molecule was called inactive in [1], in [2], in [3], in experiment [7] and in [8]. Besides, the Potency result in experiment [4], in experiment [5] and in experiment [6] was “inactive” each time.
For the molecule `CC(=O)CCC=C(C)C`, the outcome in [1], in [2], in experiment [3], in [10], in experiment [7] and in experiment [8] was inactive. Besides, the Potency result in [4], in experiment [5] and in experiment [6] was “inactive” each time.
On to `OCc1cccc(Oc2ccccc2)c1`, for which the result in experiment [1], in experiment [2], in [3], in [7], in [8] and in experiment [9] was inactive. Further, the Potency entry in experiment [4] and in experiment [5] was “inactive” throughout. For the same molecule, the Potency in [6] was 54.5 µM (active).
In the case of `CCCCCCCCCCN`, the molecule was classed as inactive in experiment [1], in experiment [2], in [3], in experiment [10], in experiment [7] and in experiment [8]. The molecule was called inactive in experiment [9]. The Potency entry in experiment [4], in experiment [5] and in experiment [6] was “inactive” in each case.
Regarding `CCOC(=O)c1ccc(N)cc1`, the call in [1], in experiment [2], in experiment [3], in experiment [10], in [7] and in [8] was inactive. Further, in experiment [9], the molecule was classed as inactive. In addition, the Potency result in [4], in [5] and in experiment [6] was “inactive” throughout.
Consider `Cc1ccc([N+](=O)[O-])cc1S(=O)(=O)O`, for which the molecule was called inactive in [1], in [2], in experiment [3], in experiment [10], in experiment [7] and in experiment [8]. Also, the molecule was classed as inactive in experiment [9]. In addition, the Potency result in experiment [4], in [5] and in [6] was “inactive” in each case.
Consider `CCCCCC(=O)O`, for which the result in experiment [1], in experiment [2], in experiment [3], in experiment [10], in experiment [7] and in experiment [8] was inactive. The call in experiment [9] was inactive. The Potency result in experiment [4], in experiment [5] and in experiment [6] was “inactive” throughout.
Take `COc1ccc(OC)cc1`: the call in experiment [1], in experiment [2], in experiment [3], in [10], in [7] and in experiment [8] was inactive. Besides, the molecule was classed as inactive in [9]. Besides, the Potency entry in [4], in experiment [5] and in [6] was “inactive” in each case.
On to `CC1(C)NC(=O)NC1=O`, for which the call in experiment [1], in experiment [2], in [3], in [10], in [7] and in [8] was inactive. In addition, the result in [9] was inactive. Moreover, the Potency entry in experiment [4], in experiment [5] and in [6] was “inactive” each time.
For the molecule `CC1(C)CC(N)CC(C)(CN)C1` (stereo not given), the molecule was called inactive in experiment [1], in experiment [2], in [3], in [7] and in experiment [8]. Moreover, the Potency entry in [4], in experiment [5] and in experiment [6] was “inactive” each time.
As for `CNC(=O)Oc1ccc2c(c1)[C@]1(C)CCN(C)[C@@H]1N2C`, the molecule was classed as inactive in experiment [1], in experiment [2], in experiment [3], in experiment [10], in experiment [7] and in experiment [8]. Also, the result in experiment [9] was inactive. The Potency entry in experiment [4] and in experiment [5] was “inactive” throughout.
As for `CCCCCCCC=O`, the molecule was classed as inactive in experiment [1], in experiment [2], in experiment [3], in experiment [10], in experiment [7] and in experiment [8]. Also, the Potency entry in experiment [4] and in experiment [5] was “inactive” in each case.
As to `Cc1ccc2ncccc2c1`, the outcome in experiment [1], in experiment [2], in [3], in experiment [7] and in [8] was inactive. Further, the Potency entry in experiment [5] and in experiment [6] was “inactive” in each case.
For the molecule `CCCCCCCCCCO`, the outcome in experiment [1], in experiment [2], in experiment [3], in experiment [7], in [8] and in experiment [9] was inactive. The Potency entry in experiment [5] and in experiment [6] was “inactive” each time.
`CCO[Si](CCCN)(OCC)OCC`: the call in experiment [1], in experiment [2], in experiment [3], in experiment [10], in experiment [7] and in [8] was inactive. Moreover, in [9], the molecule was called inactive. The Potency entry in [5] and in [6] was “inactive” each time.
Turning to `C=CCCCCCCCCC(=O)O`, the molecule was called inactive in experiment [1], in experiment [2], in experiment [3], in [10], in [7] and in [8]. Further, the call in experiment [9] was inactive. Further, the Potency result in [4] and in experiment [5] was “inactive” each time.
For `COCCCN`, the result in experiment [1], in [2], in [3], in experiment [7], in experiment [8] and in [9] was inactive. For the same molecule, the Potency result in experiment [5] and in [6] was “inactive” each time.
Take `O=C(OCC1CCC2OC2C1)C1CCC2OC2C1` (stereo not given): the molecule was classed as inactive in experiment [1], in experiment [2], in experiment [3], in [10], in experiment [7] and in experiment [8]. Moreover, the result in experiment [9] was inactive. Also, the Potency result in experiment [5] and in experiment [6] was “inactive” throughout.
Turning to `CC(=O)c1ccc(O)cc1`, the molecule was classed as inactive in [1], in experiment [2], in [3], in [10], in [7] and in experiment [8]. The molecule was classed as inactive in [9]. In addition, the Potency entry in [5] and in experiment [6] was “inactive” throughout.
For the molecule `CCNc1cccc(C)c1`, the molecule was called inactive in [1], in experiment [2], in experiment [3], in experiment [10], in experiment [7] and in experiment [8]. Further, the call in experiment [9] was inactive. Further, the Potency result in [5] and in experiment [6] was “inactive” in each case.
Consider `COc1ccccc1OCC(O)CO` (stereo not given), for which the molecule was classed as inactive in experiment [1], in experiment [2], in experiment [3], in [7] and in experiment [8]. Moreover, the Potency entry in experiment [5] and in [6] was “inactive” throughout.
For the molecule `Clc1ccccn1`, the result in [1], in experiment [2], in [3], in experiment [10], in experiment [7] and in experiment [8] was inactive. The Potency entry in experiment [5] and in experiment [6] was “inactive” throughout.
As to `O=C(O)c1ccc(S(=O)(=O)N(Cl)Cl)cc1`, the outcome in [1], in [2], in experiment [3], in experiment [10], in experiment [7] and in experiment [8] was inactive. Moreover, the result in experiment [9] was inactive. Moreover, the Potency entry in experiment [5] and in [6] was “inactive” each time.
As to `C=CC(C)CCCC(C)(C)O` (stereo not given), the outcome in experiment [1], in [2], in experiment [3], in [10], in [7] and in experiment [8] was inactive. Moreover, the outcome in experiment [9] was inactive. Moreover, the Potency result in experiment [4] and in [5] was “inactive” in each case.
